The target of this test is PADI4, Q9UM07. In words: log2 enrichment score relative to parent PADI4_3 peptide (binding to PADI4); higher = tighter binding than parent. Conditions: CaCl2: 10 mM. The method, then:
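Deep mutational scan of the cyclic peptide PADI4_3 (ClAc-D-Tyr1 initiator, thioether-cyclised to Cys12, C-terminal Gly plus HA tag, mRNA-displayed). Positions 2-11 were each randomised by NNK codons; Met was reprogrammed as N-methyl-alanine (MeA). One round of equilibrium panning against bead-immobilised human PADI4 (100 nM, 10 mM CaCl2, RT). Log2 enrichment (bound/input frequency) relative to the parent sequence (0 = parent), mean of three independent selections.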

Chain of PADI4, Q9UM07 (Q9UM07 whole entry): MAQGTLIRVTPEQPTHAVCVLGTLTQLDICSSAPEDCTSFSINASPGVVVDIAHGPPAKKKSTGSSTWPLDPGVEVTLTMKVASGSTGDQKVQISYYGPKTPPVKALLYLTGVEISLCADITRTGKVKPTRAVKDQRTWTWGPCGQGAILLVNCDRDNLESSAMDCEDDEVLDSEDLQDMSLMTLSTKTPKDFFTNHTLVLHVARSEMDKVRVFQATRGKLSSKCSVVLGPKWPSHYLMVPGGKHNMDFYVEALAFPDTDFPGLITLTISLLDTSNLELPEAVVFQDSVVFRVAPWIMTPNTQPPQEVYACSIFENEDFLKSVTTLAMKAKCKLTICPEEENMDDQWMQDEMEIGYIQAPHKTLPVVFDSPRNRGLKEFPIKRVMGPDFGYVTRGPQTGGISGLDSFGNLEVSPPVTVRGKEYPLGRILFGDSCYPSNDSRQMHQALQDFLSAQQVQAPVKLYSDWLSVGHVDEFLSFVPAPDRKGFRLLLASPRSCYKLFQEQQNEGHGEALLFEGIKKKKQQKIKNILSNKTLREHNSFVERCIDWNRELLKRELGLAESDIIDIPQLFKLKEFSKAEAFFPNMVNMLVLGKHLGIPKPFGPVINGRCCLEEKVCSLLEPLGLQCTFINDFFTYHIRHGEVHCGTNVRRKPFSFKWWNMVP

B1: PADI4_3_R2Q R2Q (peptide)
chain: YQDHHYRHPKYCG
Turning to B1, the log2 enrichment score is -1.6.

B2: PADI4_3_H8A H8A (peptide)
chain: YRDHHYRAPKYCG
Take B2: the log2 enrichment score is -3.62.

B3: PADI4_3_P9G P9G (peptide)
chain: YRDHHYRHGKYCG
Turning to B3, the log2 enrichment score is -2.45.

B4: PADI4_3_Y6N Y6N (peptide)
chain: YRDHHNRHPKYCG
On to B4, for which the log2 enrichment score is -2.28.

B5: PADI4_3_H4A H4A (peptide)
chain: YRDAHYRHPKYCG
Turning to B5, the log2 enrichment score is -1.88.

B6: PADI4_3_H5L H5L (peptide)
chain: YRDHLYRHPKYCG
Turning to B6, the log2 enrichment score is -3.61.

B7: PADI4_3_H4I H4I (peptide)
chain: YRDIHYRHPKYCG
As to B7, the log2 enrichment score is -2.05.

B8: PADI4_3_Y11A Y11A (peptide)
chain: YRDHHYRHPKACG
With B8, the log2 enrichment score is -4.24.

B9: PADI4_3_R2L R2L (peptide)
chain: YLDHHYRHPKYCG
In the case of B9, the log2 enrichment score was -0.745.

B10: PADI4_3_H5G H5G (peptide)
chain: YRDHGYRHPKYCG
Regarding B10, the log2 enrichment score is -3.73.

B11: PADI4_3_Y6L Y6L (peptide)
chain: YRDHHLRHPKYCG
On to B11, for which the log2 enrichment score was -1.7.

B12: PADI4_3_R2I R2I (peptide)
chain: YIDHHYRHPKYCG
For the molecule B12, the log2 enrichment score was -1.38.

B13: PADI4_3_H8Q H8Q (peptide)
chain: YRDHHYRQPKYCG
In the case of B13, the log2 enrichment score is -3.37.

B14: PADI4_3_K10L K10L (peptide)
chain: YRDHHYRHPLYCG
For B14, the log2 enrichment score came to 0.693.

B15: PADI4_3_H5A H5A (peptide)
chain: YRDHAYRHPKYCG
Consider B15, for which the log2 enrichment score is -2.12.

B16: PADI4_3_D3L D3L (peptide)
chain: YRLHHYRHPKYCG
For the molecule B16, the log2 enrichment score is -2.88.

B17: PADI4_3_R7Q R7Q (peptide)
chain: YRDHHYQHPKYCG
As to B17, the log2 enrichment score was -0.31.

B18: PADI4_3_K10Q K10Q (peptide)
chain: YRDHHYRHPQYCG
With B18, the log2 enrichment score was -1.09.

B19: PADI4_3_R7A R7A (peptide)
chain: YRDHHYAHPKYCG
Consider B19, for which the log2 enrichment score amounted to 0.206.

B20: PADI4_3_H8L H8L (peptide)
chain: YRDHHYRLPKYCG
Regarding B20, the log2 enrichment score was -3.01.

B21: PADI4_3_R7L R7L (peptide)
chain: YRDHHYLHPKYCG
With B21, the log2 enrichment score was -2.09.

B22: PADI4_3_H8G H8G (peptide)
chain: YRDHHYRGPKYCG
Regarding B22, the log2 enrichment score was -3.99.

B23: PADI4_3_Y11Q Y11Q (peptide)
chain: YRDHHYRHPKQCG
Consider B23, for which the log2 enrichment score was -4.43.

B24: PADI4_3_H5N H5N (peptide)
chain: YRDHNYRHPKYCG
Take B24: the log2 enrichment score was -3.38.

B25: PADI4_3_Y6G Y6G (peptide)
chain: YRDHHGRHPKYCG
With B25, the log2 enrichment score is -1.54.

B26: PADI4_3_P9N P9N (peptide)
chain: YRDHHYRHNKYCG
On to B26, for which the log2 enrichment score was -2.01.

B27: PADI4_3_D3G D3G (peptide)
chain: YRGHHYRHPKYCG
Regarding B27, the log2 enrichment score is -3.8.

B28: PADI4_3_P9L P9L (peptide)
chain: YRDHHYRHLKYCG
As to B28, the log2 enrichment score is -2.12.

B29: PADI4_3_R7N R7N (peptide)
chain: YRDHHYNHPKYCG
For B29, the log2 enrichment score was 1.37.

B30: PADI4_3_K10G K10G (peptide)
chain: YRDHHYRHPGYCG
Turning to B30, the log2 enrichment score was -2.43.

B31: PADI4_3_R7I R7I (peptide)
chain: YRDHHYIHPKYCG
As to B31, the log2 enrichment score is -1.67.

B32: PADI4_3_D3I D3I (peptide)
chain: YRIHHYRHPKYCG
In the case of B32, the log2 enrichment score is -4.17.

B33: PADI4_3_Y6Q Y6Q (peptide)
chain: YRDHHQRHPKYCG
For B33, the log2 enrichment score is -1.94.

B34: PADI4_3_K10A K10A (peptide)
chain: YRDHHYRHPAYCG
As for B34, the log2 enrichment score is -1.7.

B35: PADI4_3_Y11L Y11L (peptide)
chain: YRDHHYRHPKLCG
Turning to B35, the log2 enrichment score is -3.94.

B36: PADI4_3_H4N H4N (peptide)
chain: YRDNHYRHPKYCG
As for B36, the log2 enrichment score is -2.71.

B37: PADI4_3_D3A D3A (peptide)
chain: YRAHHYRHPKYCG
Regarding B37, the log2 enrichment score is -2.97.

B38: PADI4_3_R2A R2A (peptide)
chain: YADHHYRHPKYCG
Consider B38, for which the log2 enrichment score is -2.77.

B39: PADI4_3_Y11G Y11G (peptide)
chain: YRDHHYRHPKGCG
Turning to B39, the log2 enrichment score is -4.17.

B40: PADI4_3_Y11N Y11N (peptide)
chain: YRDHHYRHPKNCG
Consider B40, for which the log2 enrichment score is -3.81.

B41: PADI4_3_H8N H8N (peptide)
chain: YRDHHYRNPKYCG
Consider B41, for which the log2 enrichment score is -2.87.

B42: PADI4_3_R7G R7G (peptide)
chain: YRDHHYGHPKYCG
On to B42, for which the log2 enrichment score is -2.58.

B43: PADI4_3_D3Q D3Q (peptide)
chain: YRQHHYRHPKYCG
Turning to B43, the log2 enrichment score is -3.32.

B44: PADI4_3_H4G H4G (peptide)
chain: YRDGHYRHPKYCG
With B44, the log2 enrichment score was -3.75.

B45: PADI4_3_R2N R2N (peptide)
chain: YNDHHYRHPKYCG
In the case of B45, the log2 enrichment score was -2.77.

B46: PADI4_3_H4Q H4Q (peptide)
chain: YRDQHYRHPKYCG
Consider B46, for which the log2 enrichment score is -0.57.

B47: PADI4_3_Y6I Y6I (peptide)
chain: YRDHHIRHPKYCG
Turning to B47, the log2 enrichment score is -2.71.

B48: PADI4_3_Y6A Y6A (peptide)
chain: YRDHHARHPKYCG
As for B48, the log2 enrichment score was -1.95.

B49: PADI4_3_R2G R2G (peptide)
chain: YGDHHYRHPKYCG
For the molecule B49, the log2 enrichment score was -3.89.

B50: PADI4_3_K10I K10I (peptide)
chain: YRDHHYRHPIYCG
Consider B50, for which the log2 enrichment score is 2.81.

B51: PADI4_3_D3N D3N (peptide)
chain: YRNHHYRHPKYCG
B51: the log2 enrichment score was -2.8.

B52: PADI4_3_H5I H5I (peptide)
chain: YRDHIYRHPKYCG
For B52, the log2 enrichment score was -3.45.

B53: PADI4_3_P9I P9I (peptide)
chain: YRDHHYRHIKYCG
For the molecule B53, the log2 enrichment score was -1.78.

B54: PADI4_3_H8I H8I (peptide)
chain: YRDHHYRIPKYCG
Regarding B54, the log2 enrichment score was -3.37.

B55: PADI4_3_H5Q H5Q (peptide)
chain: YRDHQYRHPKYCG
Consider B55, for which the log2 enrichment score is -3.72.

B56: PADI4_3_Y11I Y11I (peptide)
chain: YRDHHYRHPKICG
Regarding B56, the log2 enrichment score is -3.77.

B57: PADI4_3_P9A P9A (peptide)
chain: YRDHHYRHAKYCG
In the case of B57, the log2 enrichment score was -1.66.

B58: PADI4_3_K10N K10N (peptide)
chain: YRDHHYRHPNYCG
Take B58: the log2 enrichment score is -1.77.

B59: PADI4_3_P9Q P9Q (peptide)
chain: YRDHHYRHQKYCG
With B59, the log2 enrichment score is -1.71.

Values taken from the supplement of paper PMC11555231.
